Structures are written as SMILES. Where “and” joins values, the source holds several entries; their conditions need not be identical. Equal values may be shown once. Calls of active or inactive are those of the source. The calls were made as follows: active = hit-call score of the fitted dose curve at least 0.9, where 1 is the maximum; inactive = score below 0.9.

Read-out in the first assay: Insulin Like Growth Factor 1 (IGF1), IGF1 (gene 3479)
In words: LTEA_HepaRG_IGF1: Life Technologies and Expression Analysis (LTEA) Assay for Insulin Like Growth Factor 1 (IGF1) using HepaRG (AID 2283506). To be noted: mRNA level, 48 h; actives raise or lower the signal. The gist of the method: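 Cells are thawed, plated and cultured 48 h, then exposed in duplicate to chemical (highest 100 uM, half-log steps, 0.5% DMSO) for another 48 h. Total RNA is analysed by Fluidigm qRT-PCR for IGF1 expression relative to vehicle.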
`c1ccc(Nc2ccccc2)cc1`: the molecule was classed as inactive.

The term AC50 denotes the midpoint of the concentration-response curve, whichever way the signal moves. Consider `O=C(Nc1ccc([N+](=O)[O-])cc1Cl)c1cc(Cl)ccc1O`, for which the AC50 was 3.59 µM (active).

In the case of `CCN(Cc1c(F)cccc1Cl)c1c([N+](=O)[O-])cc(C(F)(F)F)cc1[N+](=O)[O-]`, the AC50 was 50 µM (active).

As for `C[C@]12CC[C@@H]3c4ccc(O)cc4C[C@@H](CCCCCCCCCS(=O)CCCC(F)(F)C(F)(F)F)[C@H]3[C@@H]1CC[C@@H]2O` (stereo not given in full), the outcome was inactive.

`C#CCOC(=O)[C@@H](C)Oc1ccc(Oc2ncc(Cl)cc2F)cc1`: the result was inactive.

Turning to `S=C([S-])NCCNC(=S)[S-].[Mn+2]`, the AC50 was 5 µM (active).

As to `CN(C)C(=O)Nc1ccc(Cl)c(Cl)c1`, the call was inactive.

`CCN(CC)C(=O)c1cccc(C)c1`: the AC50 was 13.1 µM (active).

Read-out in the next assay: Intercellular Adhesion Molecule 1 (ICAM1), ICAM1 (gene 3383)
Put plainly: LTEA_HepaRG_ICAM1: Life Technologies and Expression Analysis (LTEA) Assay for Intercellular Adhesion Molecule 1 (ICAM1) using HepaRG (AID 2283507). The conditions noted are these: mRNA level, 48 h; actives raise or lower the signal. The gist of the method:
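Using the human liver line HepaRG, compounds are tested in duplicate over 48 h at concentrations up to 100 uM. Expression is determined by TaqMan qRT-PCR, normalized to endogenous controls, and analysed relative to 0.5% DMSO vehicle.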
As for `Cc1nn(C)c(Oc2ccccc2)c1C=NOCc1ccc(C(=O)OC(C)(C)C)cc1`, the AC50 was 16.8 µM (active).

On to `CCCCOCCOCCOCc1cc2c(cc1CCC)OCO2`, for which the molecule was called inactive.

On to `S=C(S)NCCNC(=S)S.[Mn+2].[S-]C([S-])=NCCN=C([S-])[S-].[Zn+2]`, for which the AC50 was 1.8 µM (active) and 2.09 µM (active) and 2.17 µM (active).

For `CCOC(=O)C(C)Oc1ccc(Oc2nc3ccc(Cl)cc3o2)cc1` (stereo not given), the molecule was called inactive.

On to `CCOC(=O)COc1cc(-n2ncc(C(F)(F)F)c(C)c2=O)c(F)cc1Cl`, for which the molecule was classed as inactive.

For the molecule `CSC(=O)c1cccc2nnsc12`, the result was inactive.

`O=C(O)c1ccccc1`: the molecule was classed as inactive.

In the case of `CCCCOC(=O)[C@@H](C)Oc1ccc(Oc2ccc(C(F)(F)F)cn2)cc1`, the result was inactive.

For the molecule `CCCOC(=O)c1ccc(C(=O)OCCC)nc1`, the result was inactive.

Take `CC(=O)S[C@@H]1CC2=CC(=O)CC[C@]2(C)[C@H]2CC[C@@]3(C)[C@@H](CC[C@@]34CCC(=O)O4)[C@H]12`: the result was inactive.

Take `CC(C)CCCCCCc1ccc(O)cc1`: the call was inactive.

Take `CCC(C)OC(=O)N1CCCCC1CCO` (stereo not given): the call was inactive.

Turning to `OB(O)O`, the outcome was inactive.

In the case of `C[C@]12C[C@H](O)[C@H]3[C@@H](CCC4=CC(=O)CC[C@@]43C)[C@@H]1CC[C@@H]2C(=O)CO`, the call was inactive.

As to `CC(C)(C)[C@@H](O)[C@@H](Cc1ccc(Cl)cc1)n1cncn1`, the molecule was called inactive.

In the case of `CCCCCOC(=O)COc1cc(N2C(=O)C3=C(CCCC3)C2=O)c(F)cc1Cl`, the call was inactive.

As to `CC(C)(c1ccc(O)cc1)c1ccc(O)cc1`, the result was inactive.

For `C=CCOC(Cn1ccnc1)c1ccc(Cl)cc1Cl` (stereo not given), the AC50 is 13.2 µM (active).

With `c1ccc(Nc2ccccc2)cc1`, the molecule was classed as inactive.

Consider `O=C(Nc1ccc([N+](=O)[O-])cc1Cl)c1cc(Cl)ccc1O`, for which the AC50 is 6.3 µM (active).

As to `CCN(Cc1c(F)cccc1Cl)c1c([N+](=O)[O-])cc(C(F)(F)F)cc1[N+](=O)[O-]`, the outcome was inactive.

As for `C[C@]12CC[C@@H]3c4ccc(O)cc4C[C@@H](CCCCCCCCCS(=O)CCCC(F)(F)C(F)(F)F)[C@H]3[C@@H]1CC[C@@H]2O` (stereo not given in full), the AC50 was 0.0415 µM (active).

On to `C#CCOC(=O)[C@@H](C)Oc1ccc(Oc2ncc(Cl)cc2F)cc1`, for which the molecule was classed as inactive.

Turning to `S=C([S-])NCCNC(=S)[S-].[Mn+2]`, the AC50 is 6.29 µM (active).

With `CN(C)C(=O)Nc1ccc(Cl)c(Cl)c1`, the outcome was inactive.

As to `CCN(CC)C(=O)c1cccc(C)c1`, the call was inactive.

Read-out in a further assay: Insulin-like growth factor-binding protein 1 (IGFBP1), IGFBP1 (gene 3484)
Put plainly: LTEA_HepaRG_IGFBP1: Life Technologies and Expression Analysis (LTEA) Assay for Insulin-like growth factor-binding protein 1 (IGFBP1) using HepaRG (AID 2283508). To be noted: mRNA level, 48 h; actives raise or lower the signal. The gist of the method:
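HepaRG, 48 h, 8 conc. (max 100 uM, half-log), duplicates, 0.5% DMSO. Readout: TaqMan qRT-PCR, ACTB/GAPDH/POLR2A normalisation. Fit: bidirectional vs DMSO.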
As to `Cc1nn(C)c(Oc2ccccc2)c1C=NOCc1ccc(C(=O)OC(C)(C)C)cc1`, the AC50 was 9.63 µM (active).

In the case of `CCCCOCCOCCOCc1cc2c(cc1CCC)OCO2`, the molecule was classed as inactive.

`S=C(S)NCCNC(=S)S.[Mn+2].[S-]C([S-])=NCCN=C([S-])[S-].[Zn+2]`: the AC50 is 56.2 nM (active) and 104 nM (active) and 174 nM (active).

Regarding `CCOC(=O)C(C)Oc1ccc(Oc2nc3ccc(Cl)cc3o2)cc1` (stereo not given), the result was inactive.

Consider `CCOC(=O)COc1cc(-n2ncc(C(F)(F)F)c(C)c2=O)c(F)cc1Cl`, for which the result was inactive.

For the molecule `CSC(=O)c1cccc2nnsc12`, the outcome was inactive.

For the molecule `O=C(O)c1ccccc1`, the result was inactive.

Take `CCCCOC(=O)[C@@H](C)Oc1ccc(Oc2ccc(C(F)(F)F)cn2)cc1`: the result was inactive.

With `CCCOC(=O)c1ccc(C(=O)OCCC)nc1`, the call was inactive.

With `CC(=O)S[C@@H]1CC2=CC(=O)CC[C@]2(C)[C@H]2CC[C@@]3(C)[C@@H](CC[C@@]34CCC(=O)O4)[C@H]12`, the result was inactive.

`CC(C)CCCCCCc1ccc(O)cc1`: the molecule was classed as inactive.

As for `CCC(C)OC(=O)N1CCCCC1CCO` (stereo not given), the outcome was inactive.

Consider `OB(O)O`, for which the call was inactive.

In the case of `C[C@]12C[C@H](O)[C@H]3[C@@H](CCC4=CC(=O)CC[C@@]43C)[C@@H]1CC[C@@H]2C(=O)CO`, the outcome was inactive.

Turning to `CC(C)(C)[C@@H](O)[C@@H](Cc1ccc(Cl)cc1)n1cncn1`, the call was inactive.

As to `CCCCCOC(=O)COc1cc(N2C(=O)C3=C(CCCC3)C2=O)c(F)cc1Cl`, the molecule was classed as inactive.

As to `CC(C)(c1ccc(O)cc1)c1ccc(O)cc1`, the result was inactive.

As for `C=CCOC(Cn1ccnc1)c1ccc(Cl)cc1Cl` (stereo not given), the AC50 is 30 µM (active).

As to `c1ccc(Nc2ccccc2)cc1`, the outcome was inactive.

In the case of `O=C(Nc1ccc([N+](=O)[O-])cc1Cl)c1cc(Cl)ccc1O`, the AC50 is 2.13 µM (active).

`CCN(Cc1c(F)cccc1Cl)c1c([N+](=O)[O-])cc(C(F)(F)F)cc1[N+](=O)[O-]`: the AC50 was 28.8 µM (active).

With `C[C@]12CC[C@@H]3c4ccc(O)cc4C[C@@H](CCCCCCCCCS(=O)CCCC(F)(F)C(F)(F)F)[C@H]3[C@@H]1CC[C@@H]2O` (stereo not given in full), the AC50 is 22.3 µM (active).

Regarding `C#CCOC(=O)[C@@H](C)Oc1ccc(Oc2ncc(Cl)cc2F)cc1`, the call was inactive.

Take `S=C([S-])NCCNC(=S)[S-].[Mn+2]`: the AC50 is 0.194 µM (active).

In the case of `CN(C)C(=O)Nc1ccc(Cl)c(Cl)c1`, the AC50 is 34.6 µM (active).

`CCN(CC)C(=O)c1cccc(C)c1`: the molecule was classed as inactive.

Values taken from PubChem BioAssay (EPA / NIEHS).
